USP2a inh: USP2a (human) protease inhibition | O75604 | USP2 core, Ub-CHOP2 coupled fluorogenic reporter, 485/531 | AID 463254 | Potency, µM (titrated, usually from 38.3 µM), for inactives: at the top dose activity change, negative = inhibition, hits mostly inhibitors | actives 0.01% (n = 330,000);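 further: plate controls were DMSO wells for no effect and full inhibition by NEM control for full effect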
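Cell-free coupled assay: 10nM USP2 core preincubated 30min RT with compound in Tris-HCl pH 8.0/CaCl2/CHAPS buffer, then 25nM Ub-CHOP2 and 25nM reporter substrate; fluorescence (Ex 485/Em 531) read after 60min RT, normalized to NEM inhibition, concentration-response curves fitted.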
Eya2 inh: Eya2 (human) phosphatase inhibition. O00167. recombinant Eya2, OMFP fluorescence dephosphorylation (OMFP is methylfluorescein phosphate). actives 0.006% (n = 330,000). Potency, µM (highest dose often 76.9 µM), for inactives: at the top dose activity, negative = inhibition, most hits filed as inhibitors. AID 488837; further: on the % scale 0 is the no-effect control and ±100 the full control effect
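Eya2 protein (added as 0.2 uM solution) was preincubated with compound for 10 min at ambient temperature in 50 mM HEPES pH 7.5, 50 mM NaCl, 5 uM MgCl2, 0.05% BSA, 1 mM DTT. OMFP (added at 50 uM) then reacted 10 min; fluorescence read at 485/525 nm.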
GALK inhibitor: galactokinase (human) inhibition; Purified GALK, Kinase-Glo residual ATP luminescence; Potency, µM (highest dose often 57.5 µM), for inactives: at the highest dose activity change, negative = inhibition, most hits filed as inhibitors; actives 0.007% (n = 270,000); AID 1868; further: on the % scale 0 is the no-effect control and ±100 the full control effect
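ATP-depletion format; final 35 uM ATP, 100 uM D-galactose, 5 nM enzyme; pH 8.0 HEPES/Mg2+ buffer; 60 min RT; luminescence read 10 min after detection reagent.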
ClpP mod: qHTS Assay for Activators of ClpP | purified B. subtilis ClpP, FRET peptide cleavage, 20 min | Potency, µM (titrated, usually from 57.5 µM), for the others: at the top dose activity change, negative = active | actives 1.9% (n = 340,000) | AID 651965, 2013; active means well fitted falling curve with a large enough effect; inconclusive means small, poorly fitted or top-dose-only effect; inactive means no such curve, though single readings can be large or run the other way; further: the source files actives as falling curves though it sought activators and does not explain the sign; nearly all actives have a fitted effect of over 65% in size
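Purified B. subtilis ClpP, 10 microg/mL final in Tris/HCl pH8 with KCl, BSA, glycerol and Tween-20, cleaved an Abz/nitrotyrosine-quenched decapeptide. Fluorescence (ex 320, em 430) was read at 0 and 20 min at room temperature. Delta was normalized to 5.8 microM ADEP and DMSO/no-enzyme controls.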
ClpP validation: inhibits B. subtilis ClpP protease, hit validation; shares compounds with ClpP mod; purified B. subtilis ClpP, FRET-FV substrate cleavage, 20 min; Potency, µM (doses to about 57.5 µM), inactives show top-dose activity change, negative = inhibition, most hits filed as inhibitors; actives 40% (n = 470); AID 743245; further: on the % scale 0 is the no-effect control and ±100 the full control effect; nearly all actives have a fitted effect of over 70% in size
* marks the source's active call; other numbers are inactive results; u = inconclusive; x = no result given. Many of the other results were omitted from the sample, so hits are more common in it than they were. Unless noted, the call rests on the fitted dose curve; in most records, active means well fitted curve in the direction sought with a large enough effect; inconclusive means small, poorly fitted or top-dose-only effect, or another doubt; inactive means no such curve, though single readings can be large; an effect the other way counts as inactive or inconclusive. Potency means the concentration at half of the fitted maximal effect.

SMILES	USP2a inh	Eya2 inh	GALK inhibitor	ClpP mod	others
Nc1c(C(=O)OC2CCCCC2)c2nc3ccccc3nc2n1CC1CCCO1 (stereo not given)	1%	-5%	-1%	45%	ClpP validation=u
O=C1C2CCCN2C(c2cccs2)N1c1ccccn1 (stereo not given)	0%	10%	-1%	-1%
O=c1c2ccccc2nc(N2CCCC2)n1-c1ccc(Cl)cc1	0%	-2%	-1%	22µM*
COCCCN1Cc2ccccc2C1=N	3%	-5%	-2%	0%
CC(=NCCc1ccccc1)c1c(O)[nH]c(=O)[nH]c1=O	1%	5%	-1%	x
COCCCn1c(N)c(C(=O)NCCC(C)C)c2nc3ccccc3nc21	-6%	-12%	0%	32µM*
Nc1ccc2c3c(cccc13)CC2	16%	20%	-1%	14µM*
COCCOC(=O)c1c(N)n(Cc2ccccc2)c2nc3ccccc3nc12	0%	9%	0%	70%
Nc1c(C(=O)NCc2ccco2)c2nc3ccccc3nc2n1CCN1CCOCC1	-1%	11%	1%	10µM*	ClpP validation=22µM*
CCCCn1c(N)c(C(=O)NCc2cccs2)c2nc3ccccc3nc21	1%	-8%	x	25µM*
CCCCNC(=O)c1c(N)n(Cc2ccc3c(c2)OCO3)c2nc3ccccc3nc12	1%	-17%	-1%	10µM*
Cc1ccc(N2C(=O)/C(=C/N3CCN(C(=O)c4ccco4)CC3)C(=O)NC2=S)cc1C	6%	-7%	2%	-4%
Cc1cccc(N2C(=O)/C(=C/N3CCN(C(=O)c4ccco4)CC3)C(=O)NC2=S)c1	2%	-2%	5%	16µM*
COC(=O)C1=C(c2ccccc2)C[C@@H]2CC[C@H]1N2C(=O)N1CCCC1	x	x	x	2%
Nc1c(C(=O)NCc2ccco2)c2nc3ccccc3nc2n1Cc1ccccc1	0%	-18%	x	4%
Cc1ccc(NS(=O)(=O)c2ccc(OCC(=O)N3CCN(C)CC3)cc2)cc1	0%	-8%	1%	-1%
O=C1NC(=O)N(c2ccccc2)C(=O)/C1=C\c1ccc2c3c(cccc13)CC2	2%	0%	0%	x
O=C(c1cc2c(s1)-c1ccccc1OC2)N1CCC2(CC1)OCCO2	-1%	-24%	0%	28µM*
NC(=O)Cn1cc(C=C2C(=O)NC(=O)NC2=O)c2ccccc21	1%	13%	x	x
Cc1cc(NC(=O)CSc2nc3c([nH]c4ccccc43)c(=O)n2-c2ccc(Cl)cc2)no1	x	x	x	37%	ClpP validation=-19%
CCCCCn1c(N)c(C(=O)NCCN2CCOCC2)c2nc3ccccc3nc21	-15%	-14%	-1%	8.9µM*	ClpP validation=24µM*
Fc1ccc(CNCCc2ccccc2F)cc1	0%	1%	1%	-3%
CCCCCCn1c(N)c(C(=O)NCCN2CCOCC2)c2nc3ccccc3nc21	-12%	-32%	-5%	25µM*
Cc1c2cnn(CC(=O)N3CCC4(CC3)OCCO4)c(=O)c2c(C)n1Cc1cccc(Cl)c1	-1%	-7%	2%	-21%
COC(=O)C1=C(c2ccc(OCc3ccccc3)cc2)C[C@@H]2CC[C@H]1N2C(=O)NCc1ccc2[nH]ccc2c1	x	x	x	-5%
SMILES	USP2a inh	Eya2 inh	GALK inhibitor	ClpP mod	others
Nc1c(C(=O)NCc2ccco2)c2nc3ccccc3nc2n1Cc1ccc(F)cc1	-1%	-3%	-1%	28µM*
CCN(CC)CCSc1nc2ccccc2c(=O)n1-c1ccc(Cl)cc1	x	x	x	1%
CCCCCn1c(N)c(C(=O)NCc2cccs2)c2nc3ccccc3nc21	2%	-12%	-1%	28µM*
CCOC(=O)c1sc(N=Nc2c(O)[nH]c(=O)[nH]c2=O)c(C(=O)OCC)c1C	1%	1%	-4%	x
COc1nc2ccccc2c(=O)n1-c1ccc(Cl)cc1	-1%	-2%	2%	-2%
COc1ccccc1CNCC(=O)Nc1cc(S(=O)(=O)N2CCCCC2)ccc1C	-12%	1%	x	8.9µM*
COc1ccc(CCNC(=O)c2c(N)n(CCN3CCOCC3)c3nc4ccccc4nc23)cc1OC	0%	-9%	-1%	-21%
COc1cc(/C=C/[N+](=O)[O-])ccc1O	2%	7%	x	-3%
Cc1ccc2c(c1)cc(C(=O)Nc1ccccc1C)n2C	x	x	x	34%	ClpP validation=u
COc1ccc(Cn2c(N)c(C(=O)NCc3ccco3)c3nc4ccccc4nc32)cc1	0%	1%	-5%	32µM*
COCCCNC(=O)c1c(NC(=O)c2ccccc2)n(Cc2ccccc2)c2nc3ccccc3nc12	x	x	x	32µM*
Cc1cc(OCC(=O)NCC2CCC(C(=O)O)CC2)c2c3c(c(=O)oc2c1)CCC3 (stereo not given)	4%	6%	x	5%

Source: PubChem (National Center for Advancing Translational Sciences (NCATS))
